Assay outcomes deposited in PubChem BioAssay by NMMLSC.
Sampled rows, rich in hits. Any-hit rate of the full collection: about 1.4%.
FPRL1 binder: ligands of human FPRL1, also counter-screen for FPR ligands; P25090; FPRL1-expressing cells, fluorescent ligand binding inhibition, flow cytometry; 24,000 compounds, 0.3% hits; inhibition, % (test concentration not listed)
Target sequence (P25090 whole entry, looked up): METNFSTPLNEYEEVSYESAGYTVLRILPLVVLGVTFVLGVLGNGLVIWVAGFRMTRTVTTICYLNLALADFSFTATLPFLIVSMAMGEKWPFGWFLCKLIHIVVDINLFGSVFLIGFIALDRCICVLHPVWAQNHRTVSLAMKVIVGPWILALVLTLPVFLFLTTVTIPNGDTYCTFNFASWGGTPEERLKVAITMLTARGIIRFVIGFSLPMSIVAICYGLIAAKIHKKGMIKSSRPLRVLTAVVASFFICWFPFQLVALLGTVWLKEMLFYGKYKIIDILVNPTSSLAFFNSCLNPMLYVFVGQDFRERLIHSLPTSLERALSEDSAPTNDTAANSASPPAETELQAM
S aureus QS inh: blocks AIP-induced quorum sensing reporter in S. aureus | S. aureus RN6390 RNAIII-GFP reporter, flow cytometry 3 h | 24,000 compounds, 0.3% hits | inhibition, % at 2 µM;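 active = share of bacteria positive for the green fluorescent reporter and its mean brightness both inhibited by 50% or more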
26S disassembly: blocks ATP-dependent breakdown of the yeast 26S proteasome; anti-FLAG beads, GFP-proteasome disassembly, flow cytometry; AID 751; 24,000 compounds, 0.2% hits; inhibition of disassembly, % (no concentration beside the values);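 active = inhibition of disassembly above about 33%, limit read from the data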;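 note: higher percent means more bead fluorescence retained so stronger block of disassembly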
FPR ligand: ligands of human FPR, also counter-screen for FPRL1 ligands; 24,000 compounds, 0.74% hits; inhibition, % (no concentration beside the values); FPR-expressing cells, fluorescent ligand binding, flow cytometry; AID 440
Numbers stand for hits; i = inactive; nt = not tested or not shown. Cut-off read from the data, not from the text of the source, unless noted: active = inhibition above about 30%; inconclusive = no clear call, values can overlap the other calls; inactive = below that.

SMILES	FPRL1 binder	S aureus QS inh	26S disassembly	FPR ligand
Cc1nn(-c2ccccc2)c(OC(=O)c2cccs2)c1S(=O)(=O)c1ccccc1	i	53.1	i	i
CC(C)c1ccc(NC(=O)C2CC(=O)N=C(N)S2)cc1 (stereo not drawn)	nt	i	nt	nt
Cc1cc(C)cc(-n2cc3c(=O)n(C)c(=O)n(C)c3c2)c1	i	i	i	31.6
Cc1noc(C)c1S(=O)(=O)N1CCC(C(=O)N2CCN(c3ccccc3Cl)CC2)CC1	i	i	i	i
COc1cc(S(=O)(=O)N2CCOCC2)ccc1NC(=O)COC(=O)c1ccccn1	i	i	i	i
CCCCCNC(=O)CCn1c(=O)oc2ccccc21	i	i	i	i
COc1cccc(C2C3=C(CCCC3=O)Nc3nc4ccccc4n32)c1OC (stereo not drawn)	i	i	i	i
CCCCCOC(=O)Cn1c(=O)oc2ccccc21	i	i	i	30.8
Cc1noc(/C=C/c2ccco2)c1S(=O)(=O)N1CCC(C(=O)N2c3ccccc3CC2C)CC1 (stereo not drawn)	i	i	105.2	i
Cc1noc(/C=C/c2ccco2)c1S(=O)(=O)N1CCC(C(=O)N(C)Cc2ccccc2)CC1	i	i	45.8	i
Nc1cc(OC(=O)c2cccs2)nn1S(=O)(=O)c1ccccc1	i	i	i	i
O=C(NCCC1=CCCCC1)C(=O)NCC(c1ccco1)N1CCN(c2ccc(F)cc2)CC1 (stereo not drawn)	nt	i	nt	nt
Cc1noc(C)c1S(=O)(=O)N1CCC(C(=O)N2CCN(C(=O)c3ccco3)CC2)CC1	i	i	i	i
Clc1ccc(C2CC(c3cccs3)n3ncnc3N2)c(Cl)c1 (stereo not drawn)	i	i	i	i
COc1ccc(CNc2nc3c(c(C(F)(F)F)n2)CCCCC3)cc1	i	i	i	i
Cc1cc(C)cc(N(CC(=O)N2CCn3c2nc2ccccc23)S(=O)(=O)c2c(C)noc2C)c1	i	i	i	i
